Read-out in experiment [1]: E-selectin (Homo sapiens) (UniProt P16581)
In words: BSK_SAg_Eselectin: BioMAP Diversity Plus: SAg Assay for Eselectin Biomarker Activity (AID 2283091). Conditions: primary human HUVEC with PBMC; actives raise or lower the signal. The method, boiled down:
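E-selectin ELISA readout at 24 h post-dosing in human umbilical vein endothelial cell/PBMC co-culture; gain or loss of signal fitted relative to DMSO baseline.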

Read-out in experiment [2]: Monokine induced gamma interferon (MIG), CXCL9 (gene 4283)
The experiment can be described thus: BSK_SAg_MIG: BioMAP Diversity Plus: SAg Assay for Monokine induced gamma interferon (MIG) Biomarker Activity (AID 2283092). Conditions: primary human HUVEC with PBMC; actives raise or lower the signal. In a few lines: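 ELISA readout of MIG/CXCL9; primary human umbilical vein endothelial cells co-cultured with peripheral blood mononuclear cells; 24 h post-dose; gain/loss fit vs DMSO baseline.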

A short description of experiment [3]: BSK_SAg_PBMCCytotoxicity: PBMC Cytotoxicity Assessment in the BioMAP Diversity Plus: SAg Assay (AID 2283093).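 For AC50: PBMC superantigen activated with SEB plus TSST-1 one hour after compound addition.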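 Note: PBMC viability measured as Alamar Blue reduction fluorescence at 546/580 nm; fitted both ways against DMSO so a hit may be loss or gain of signal.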 As to conditions: primary human HUVEC with PBMC. In a few lines: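 Alamar Blue reduction (6 h, 546/580 nm) reports PBMC cytotoxicity after 90 h superantigen activation (SEB, TSST-1; 20 ng/mL final each) with 1 h compound pre-treatment. Gain or loss of signal fitted versus DMSO.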

Read-out in experiment [4]: Interleukin-8 (IL8), CXCL8 (gene 3576)
The experiment can be described thus: BSK_SAg_IL8: BioMAP Diversity Plus: SAg Assay for Interleukin-8 (IL8) Biomarker Activity (AID 2283094). As to conditions: primary human HUVEC with PBMC; actives raise or lower the signal. The method, boiled down: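 Chemicals were dosed onto a human endothelial–PBMC co-culture, and IL-8 was quantified by ELISA after 24 h. Both increases and decreases were fitted relative to DMSO.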

Experiment [5] can be described thus: BSK_SAg_Proliferation: Cell Proliferation Assessment in the BioMAP Diversity Plus: SAg Assay (AID 2283095).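 Note: relative cell number as total protein by SRB absorbance in sub-confluent culture.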 Conditions: primary human HUVEC with PBMC. The method, boiled down: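 Absorbance of sulforhodamine B at 560 nm reports total protein in a human vascular endothelial/PBMC co-culture after 96 h chemical exposure. Gain or loss of signal is fitted in both directions against DMSO.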

Experiment [6] can be described thus: BSK_SAg_SRB: Viability Assessment in the BioMAP Diversity Plus: SAg Assay (AID 2283096).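 Note: cells read one day after compound addition; hits may be either gain or loss of signal compared with DMSO.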 As to conditions: primary human HUVEC with PBMC. The method, boiled down:
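This overt-cytotoxicity endpoint quantifies protein in human endothelial/PBMC co-cultures at 24 h using SRB absorbance (560 nm) after trichloroacetic acid fixation. Values reflect signal change from the DMSO negative control, fitted bidirectionally.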

The target in experiment [7] is human AKT serine/threonine Kinase 1 (AKT1), AKT1 (gene 207) (UniProt P31749). The experiment can be described thus: NVS_ENZ_hAKT1: NovaScreen (NVS) Enzymatic Assay for human AKT serine/threonine Kinase 1 (AKT1) (AID 2283138; active = hit-call score of the fitted dose curve at least 0.9, where 1 is the maximum). The method, boiled down: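 Compounds were first tested in duplicate at 25 uM, and those passing a threshold such as 30% inhibition were run in concentration-response to a maximum of 50 uM. Enzyme activity was measured after 1 h by fluorescence following substrate/product mobility-shift separation.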
Chain of human AKT serine/threonine Kinase 1 (AKT1), AKT1 (gene 207) (P31749 whole entry, looked up): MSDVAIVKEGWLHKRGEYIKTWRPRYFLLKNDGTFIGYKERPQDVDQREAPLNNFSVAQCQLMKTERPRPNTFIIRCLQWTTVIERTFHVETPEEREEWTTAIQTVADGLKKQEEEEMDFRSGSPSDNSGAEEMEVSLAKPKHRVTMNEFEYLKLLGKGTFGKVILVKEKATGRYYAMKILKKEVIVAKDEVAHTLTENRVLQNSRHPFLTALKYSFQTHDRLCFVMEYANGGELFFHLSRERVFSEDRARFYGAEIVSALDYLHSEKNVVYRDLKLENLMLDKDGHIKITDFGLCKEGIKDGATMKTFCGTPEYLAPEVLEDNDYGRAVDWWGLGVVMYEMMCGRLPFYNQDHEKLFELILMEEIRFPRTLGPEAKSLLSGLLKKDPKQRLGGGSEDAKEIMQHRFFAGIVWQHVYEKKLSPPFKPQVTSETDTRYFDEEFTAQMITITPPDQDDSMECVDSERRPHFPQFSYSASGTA

Experiment [8] addresses human Beta-secretase (BACE), BACE1 (gene 23621) (UniProt P56817). The experiment can be described thus: NVS_ENZ_hBACE: NovaScreen (NVS) Enzymatic Assay for human Beta-secretase (BACE) (AID 2283140; active = hit-call score of the fitted dose curve at least 0.9, where 1 is the maximum;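 note: hits are inhibitors that reduce fluorescent substrate signal versus DMSO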). The method, boiled down:
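Fluorescence intensity read-out of protease activity defines this endpoint; signal loss relative to DMSO baseline marks inhibition. Recombinant enzyme from SF9 cells, cell-free format, 1 h exposure. Single-concentration duplicate screen (25 uM) precedes concentration-series follow-up.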

Experiment [9] has as its target human CYP1A1, CYP1A1 (gene 1543) (UniProt P04798). The experiment can be described thus: NVS_ADME_hCYP1A1: NovaScreen (NVS) CYP450-related Enzyme Activity (ADME) Assay for human CYP1A1 (AID 2283100; active = hit-call score of the fitted dose curve at least 0.9, where 1 is the maximum). In a few lines: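 Read-out: fluorescence intensity from enzymatic turnover of substrate by recombinant CYP1A1, loss of signal indicating inhibition. Incubation 1 h post-dose. Primary single-point 10 uM in duplicate; actives rerun singly with top concentration 20 uM.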

The target in experiment [10] is human CYP2B6, CYP2B6 (gene 1555) (UniProt P20813). The experiment can be described thus: NVS_ADME_hCYP2B6: NovaScreen (NVS) CYP450-related Enzyme Activity (ADME) Assay for human CYP2B6 (AID 2283101; active = hit-call score of the fitted dose curve at least 0.9, where 1 is the maximum). In a few lines: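 Fluorescence-based enzyme activity of recombinant human CYP2B6, measured 1 h post-dose against acetonitrile vehicle baseline. Screened at a single concentration of 10 uM in duplicate before concentration-response follow-up.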
Chain of human CYP2B6, CYP2B6 (gene 1555) (P20813 whole entry, looked up): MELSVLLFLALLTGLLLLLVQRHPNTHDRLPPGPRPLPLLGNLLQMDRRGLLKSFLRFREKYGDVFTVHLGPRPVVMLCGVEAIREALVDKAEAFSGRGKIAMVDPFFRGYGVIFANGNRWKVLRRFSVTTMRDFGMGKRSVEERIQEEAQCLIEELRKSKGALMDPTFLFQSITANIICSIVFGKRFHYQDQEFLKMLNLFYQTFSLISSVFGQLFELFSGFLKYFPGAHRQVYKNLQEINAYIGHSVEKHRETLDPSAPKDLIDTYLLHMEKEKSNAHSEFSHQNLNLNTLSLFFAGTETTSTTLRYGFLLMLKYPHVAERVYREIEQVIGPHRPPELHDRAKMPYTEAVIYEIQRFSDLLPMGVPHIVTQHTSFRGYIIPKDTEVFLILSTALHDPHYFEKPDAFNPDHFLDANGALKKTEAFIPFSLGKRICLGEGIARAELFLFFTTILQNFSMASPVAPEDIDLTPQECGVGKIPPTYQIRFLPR

Experiment [11] addresses human CYP1A2, CYP1A2 (gene 1544) (UniProt P05177). The experiment can be described thus: NVS_ADME_hCYP1A2: NovaScreen (NVS) CYP450-related Enzyme Activity (ADME) Assay for human CYP1A2 (AID 2283102; active = hit-call score of the fitted dose curve at least 0.9, where 1 is the maximum). The method, boiled down:
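Fluorescence-intensity enzyme activity read-out, taken 0.5 h post-dosing, using insect-cell-derived recombinant CYP1A2 and specific fluorescent substrate. Acetonitrile served as negative control/baseline. Single-concentration duplicate screen at 10 uM, then concentration-response follow-up.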

Experiment [12] deals with human CYP2D6, CYP2D6 (gene 1565) (UniProt P10635). The experiment can be described thus: NVS_ADME_hCYP2D6: NovaScreen (NVS) CYP450-related Enzyme Activity (ADME) Assay for human CYP2D6 (AID 2283107; active = hit-call score of the fitted dose curve at least 0.9, where 1 is the maximum). The method, boiled down:
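Fluorescence intensity read 1 h post-dosing; insect-cell-expressed recombinant protein with fluorogenic substrate, no cells. Activity is scored as signal loss relative to acetonitrile baseline, first at a single 10 uM concentration in duplicate, then as concentration series for confirmed actives.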

The target of experiment [13] is human CYP2C9, CYP2C9 (gene 1559) (UniProt P11712). The experiment can be described thus: NVS_ADME_hCYP2C9: NovaScreen (NVS) CYP450-related Enzyme Activity (ADME) Assay for human CYP2C9 (AID 2283108; active = hit-call score of the fitted dose curve at least 0.9, where 1 is the maximum). The method, boiled down:
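Cell-free assay of recombinant human CYP2C9 produced in Sf9 cells, with enzyme activity read by fluorescence intensity 0.75 h after compound addition. Loss of signal versus an acetonitrile negative control indicates inhibition. Primary screen used 10 uM in duplicate; actives were retested in concentration series.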

Experiment [14] concerns the target Cytochrome P450 2C19 (Homo sapiens) (UniProt P33261). In words: NVS_ADME_hCYP2C19: NovaScreen (NVS) CYP450-related Enzyme Activity (ADME) Assay for human CYP2C19 (AID 2283113; active = hit-call score of the fitted dose curve at least 0.9, where 1 is the maximum;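 note: potency for inhibition seen as loss of fluorescent signal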). In a few lines:
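Recombinant insect-cell-expressed enzyme, fluorescent substrate, 1 h after chemical addition, fluorescence intensity. Baseline = acetonitrile vehicle; activity scored as signal loss. Primary HTS single concentration 10 uM, duplicate; actives retested in concentration series.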

Experiment [15] addresses human Caspase 5 (CASP5), CASP5 (gene 838) (UniProt P51878). The experiment can be described thus: NVS_ENZ_hCASP5: NovaScreen (NVS) Enzymatic Assay for human Caspase 5 (CASP5) (AID 2283137; active = hit-call score of the fitted dose curve at least 0.9, where 1 is the maximum). The method, boiled down:
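Chemicals were first tested in duplicate at 25 uM against recombinant caspase 5 from E. coli. Activity was read by fluorescence intensity 2 hours after dosing. Those passing a preset inhibition threshold were retested in singleton concentration-response up to 50 uM.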

Results filed as inconclusive are left out. Calls of active or inactive are those of the source. Rule for the calls, unless noted: active = hit-call score of the fitted dose curve at least 0.9, where 1 is the maximum; inactive = score below 0.9.

We go through eleven molecules from PubChem BioAssay (EPA / NIEHS).

Chain of human Beta-secretase (BACE), BACE1 (gene 23621) (P56817 whole entry, looked up): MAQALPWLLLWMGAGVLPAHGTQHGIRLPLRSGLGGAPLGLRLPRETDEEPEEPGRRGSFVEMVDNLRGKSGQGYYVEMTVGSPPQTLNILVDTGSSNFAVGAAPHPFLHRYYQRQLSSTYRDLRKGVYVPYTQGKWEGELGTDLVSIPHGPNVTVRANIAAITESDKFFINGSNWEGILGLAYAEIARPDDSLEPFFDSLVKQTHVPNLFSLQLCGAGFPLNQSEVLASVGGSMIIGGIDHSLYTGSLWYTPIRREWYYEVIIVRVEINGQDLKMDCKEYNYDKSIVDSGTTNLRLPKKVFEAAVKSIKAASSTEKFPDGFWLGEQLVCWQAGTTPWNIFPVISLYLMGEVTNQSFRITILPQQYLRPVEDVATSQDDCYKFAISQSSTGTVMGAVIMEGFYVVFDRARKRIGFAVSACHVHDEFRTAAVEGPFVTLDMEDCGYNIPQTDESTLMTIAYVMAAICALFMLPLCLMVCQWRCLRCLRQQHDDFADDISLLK
Chain of E-selectin (Homo sapiens) (P16581 whole entry, looked up): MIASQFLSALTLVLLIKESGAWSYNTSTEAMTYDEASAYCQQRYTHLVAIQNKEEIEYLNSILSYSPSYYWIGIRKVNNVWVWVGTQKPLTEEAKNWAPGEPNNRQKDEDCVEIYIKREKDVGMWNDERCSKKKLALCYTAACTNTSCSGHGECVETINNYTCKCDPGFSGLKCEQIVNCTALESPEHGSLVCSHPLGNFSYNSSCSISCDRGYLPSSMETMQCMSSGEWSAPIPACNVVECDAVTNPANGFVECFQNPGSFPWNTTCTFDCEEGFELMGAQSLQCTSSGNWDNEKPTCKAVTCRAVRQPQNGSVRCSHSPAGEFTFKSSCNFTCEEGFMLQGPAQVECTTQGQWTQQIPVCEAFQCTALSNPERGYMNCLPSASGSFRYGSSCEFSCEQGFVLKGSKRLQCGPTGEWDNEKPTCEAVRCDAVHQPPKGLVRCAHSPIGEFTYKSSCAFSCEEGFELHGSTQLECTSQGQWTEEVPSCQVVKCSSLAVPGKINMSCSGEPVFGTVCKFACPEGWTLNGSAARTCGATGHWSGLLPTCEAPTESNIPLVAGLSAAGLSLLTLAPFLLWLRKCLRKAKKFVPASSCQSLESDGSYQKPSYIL
Chain of human CYP2C9, CYP2C9 (gene 1559) (P11712 whole entry, looked up): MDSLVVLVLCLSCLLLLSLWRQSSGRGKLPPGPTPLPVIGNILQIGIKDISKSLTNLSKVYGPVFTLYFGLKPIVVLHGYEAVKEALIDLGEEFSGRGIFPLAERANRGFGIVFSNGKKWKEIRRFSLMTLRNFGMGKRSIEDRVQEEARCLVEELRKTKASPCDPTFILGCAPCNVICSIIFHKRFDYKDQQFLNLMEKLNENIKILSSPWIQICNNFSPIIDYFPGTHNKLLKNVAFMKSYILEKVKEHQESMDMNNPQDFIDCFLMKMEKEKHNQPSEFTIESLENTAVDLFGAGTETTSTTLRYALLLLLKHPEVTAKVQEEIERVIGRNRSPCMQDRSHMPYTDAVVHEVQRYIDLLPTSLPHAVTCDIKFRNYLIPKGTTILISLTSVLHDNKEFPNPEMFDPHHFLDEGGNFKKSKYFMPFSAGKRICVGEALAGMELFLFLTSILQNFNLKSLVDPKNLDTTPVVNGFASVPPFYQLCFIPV
Chain of human Caspase 5 (CASP5), CASP5 (gene 838) (P51878 whole entry, looked up): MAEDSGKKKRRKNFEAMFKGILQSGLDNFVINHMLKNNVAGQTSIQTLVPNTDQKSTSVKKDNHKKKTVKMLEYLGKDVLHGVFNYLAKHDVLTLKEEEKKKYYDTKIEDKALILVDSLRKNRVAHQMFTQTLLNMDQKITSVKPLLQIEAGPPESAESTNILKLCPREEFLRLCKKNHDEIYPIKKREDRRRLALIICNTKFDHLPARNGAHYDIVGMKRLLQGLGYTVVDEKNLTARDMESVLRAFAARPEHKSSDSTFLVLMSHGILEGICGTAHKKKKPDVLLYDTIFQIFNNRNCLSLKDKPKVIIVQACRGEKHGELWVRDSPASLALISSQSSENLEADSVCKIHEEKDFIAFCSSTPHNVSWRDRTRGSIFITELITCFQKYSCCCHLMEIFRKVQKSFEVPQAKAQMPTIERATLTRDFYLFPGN
Chain of human CYP1A2, CYP1A2 (gene 1544) (P05177 whole entry, looked up): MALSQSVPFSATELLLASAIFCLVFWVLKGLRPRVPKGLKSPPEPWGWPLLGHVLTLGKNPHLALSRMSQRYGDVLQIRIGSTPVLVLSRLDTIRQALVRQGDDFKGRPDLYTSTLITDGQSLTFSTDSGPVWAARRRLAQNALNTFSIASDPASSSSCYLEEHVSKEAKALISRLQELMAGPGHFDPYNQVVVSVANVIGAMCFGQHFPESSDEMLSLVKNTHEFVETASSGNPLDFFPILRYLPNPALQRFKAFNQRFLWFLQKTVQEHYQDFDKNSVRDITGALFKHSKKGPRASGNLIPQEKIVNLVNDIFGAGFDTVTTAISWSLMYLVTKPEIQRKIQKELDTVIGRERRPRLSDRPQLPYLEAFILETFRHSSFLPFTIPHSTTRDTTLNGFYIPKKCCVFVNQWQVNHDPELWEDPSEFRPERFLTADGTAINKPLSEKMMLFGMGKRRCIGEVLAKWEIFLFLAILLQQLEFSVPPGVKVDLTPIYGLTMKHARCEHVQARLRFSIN
Chain of human CYP2D6, CYP2D6 (gene 1565) (P10635 whole entry, looked up): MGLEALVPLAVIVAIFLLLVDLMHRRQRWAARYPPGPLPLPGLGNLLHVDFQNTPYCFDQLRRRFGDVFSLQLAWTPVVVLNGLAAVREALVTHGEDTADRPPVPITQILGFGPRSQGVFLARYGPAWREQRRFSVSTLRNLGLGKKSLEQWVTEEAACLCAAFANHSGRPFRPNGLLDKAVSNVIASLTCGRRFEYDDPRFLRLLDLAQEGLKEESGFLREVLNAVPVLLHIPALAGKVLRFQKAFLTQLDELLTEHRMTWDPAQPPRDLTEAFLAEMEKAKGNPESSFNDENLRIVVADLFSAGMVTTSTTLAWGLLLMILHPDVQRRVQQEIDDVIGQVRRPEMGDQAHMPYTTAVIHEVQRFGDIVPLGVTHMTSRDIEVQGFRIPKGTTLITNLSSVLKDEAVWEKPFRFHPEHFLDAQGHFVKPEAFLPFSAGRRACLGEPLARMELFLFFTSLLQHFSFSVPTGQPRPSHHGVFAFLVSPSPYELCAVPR
Chain of human CYP1A1, CYP1A1 (gene 1543) (P04798 whole entry, looked up): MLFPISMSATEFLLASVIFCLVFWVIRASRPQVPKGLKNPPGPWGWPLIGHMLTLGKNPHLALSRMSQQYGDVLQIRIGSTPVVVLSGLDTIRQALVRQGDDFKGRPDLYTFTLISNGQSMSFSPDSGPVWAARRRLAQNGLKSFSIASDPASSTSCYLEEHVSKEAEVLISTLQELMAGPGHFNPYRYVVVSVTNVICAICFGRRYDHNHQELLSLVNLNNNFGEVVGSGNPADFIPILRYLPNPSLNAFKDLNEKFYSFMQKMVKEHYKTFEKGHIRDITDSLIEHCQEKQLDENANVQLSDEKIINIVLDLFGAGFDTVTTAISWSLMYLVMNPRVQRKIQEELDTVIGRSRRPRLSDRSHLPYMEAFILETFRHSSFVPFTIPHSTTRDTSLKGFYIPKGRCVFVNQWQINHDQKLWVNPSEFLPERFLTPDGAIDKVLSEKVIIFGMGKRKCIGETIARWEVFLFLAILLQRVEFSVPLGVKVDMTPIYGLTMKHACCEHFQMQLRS

As for `CCCCCCOCCO`, the outcome in experiment [1], in experiment [2], in experiment [3], in [4], in experiment [5] and in experiment [6] was inactive. The molecule was classed as inactive in experiment [7].

`Nc1ccccc1N`: the result in experiment [1], in [2], in experiment [3], in [4], in experiment [5] and in experiment [8] was inactive.

Consider `CCOc1ccc2c(c1)C(C)=CC(C)(C)N2`, for which the result in experiment [1], in experiment [2], in [4], in experiment [9] and in experiment [11] was inactive. Moreover, the AC50 is 10.1 µM (active) in experiment [3]; 24.8 µM (active) in experiment [5]; 11.6 µM (active) in experiment [10]; 3.51 µM (active) in experiment [12]; 10 µM (active) in [13].

Turning to `CC(=O)C(C)=CC1C(C)=CCCC1(C)C` (centres undefined), the outcome in experiment [1], in experiment [2], in experiment [3], in experiment [4], in experiment [5] and in experiment [7] was inactive.

For the molecule `O=C(OCCCCCOC(=O)c1ccccc1)c1ccccc1`, the result in [1], in experiment [2], in experiment [3], in experiment [4], in experiment [5] and in experiment [6] was inactive. Also, the call in experiment [7] was inactive.

`CC(C)(C)c1cc(O)c(C(C)(C)C)cc1O`: the AC50 in [1] is 7.31 µM (active); in [3], 8.8 µM (active); in experiment [5], 27.8 µM (active). Besides, the outcome in [2], in [4], in [6] and in [7] was inactive.

Consider `CCCCCC(=O)O`, for which the outcome in experiment [1], in experiment [2], in [3], in experiment [4], in experiment [5] and in experiment [7] was inactive.

For `CCCCOC(=O)CCCCCCCCC(=O)OCCCC`, the result in experiment [1], in experiment [2], in experiment [3], in [4] and in [5] was inactive. Also, the AC50 in experiment [8] is 2.12 µM (active).

For `Cc1cccc([N+](=O)[O-])c1C`, the outcome in experiment [1], in [2], in experiment [3], in experiment [4] and in experiment [5] was inactive. For the same molecule, the AC50 in experiment [14] is 18.6 µM (active).

Consider `CCCCc1ccc2c(n1)[C@@H](c1ccc(OC)cc1C[C@H](C)C(=O)O)[C@H](C(=O)O)[C@H]2c1ccc2c(c1)OCO2`, for which the result in [1], in [2], in [3], in [4], in experiment [5] and in [6] was inactive. The AC50 in experiment [8] was 9.68 µM (active).

Consider `COc1cc(-c2nc(NC(=O)c3cc4cc(C)cc(C)c4n3CC(=O)O)sc2CCC2CCCCC2)c(OC)cc1Cl`, for which the AC50 in [1] was 5.48 µM (active); in experiment [2], 4.63 µM (active); in experiment [3], 16.9 µM (active); in experiment [4] it was 16.9 µM (active); in experiment [5] it was 3.49 µM (active); in [15], 0.91 µM (active).
